USP28 inh = human USP28 deubiquitinase inhibition | purified USP28, Ub-rhodamine cleavage fluorescence, 30 min | 47,000 tested, 3% active | inhibition, % at 25 µM | Q96RU2
USP8 block = blocks human USP8 ubiquitin-rhodamine cleavage; purified USP8, Ub-rhodamine cleavage fluorescence, 30 min; inhibition, % at 20 µM; 47,000 tested, 4.2% active; AID 1645853
USP17 block = inhibitors of human USP17 deubiquitinase | A8MUK1 | purified USP17, Ub-rhodamine cleavage fluorescence, 3 h | inhibition, % at 50 µM | 47,000 tested, 6.5% active | AID 1645855
Target sequence (A8MUK1 whole entry, looked up): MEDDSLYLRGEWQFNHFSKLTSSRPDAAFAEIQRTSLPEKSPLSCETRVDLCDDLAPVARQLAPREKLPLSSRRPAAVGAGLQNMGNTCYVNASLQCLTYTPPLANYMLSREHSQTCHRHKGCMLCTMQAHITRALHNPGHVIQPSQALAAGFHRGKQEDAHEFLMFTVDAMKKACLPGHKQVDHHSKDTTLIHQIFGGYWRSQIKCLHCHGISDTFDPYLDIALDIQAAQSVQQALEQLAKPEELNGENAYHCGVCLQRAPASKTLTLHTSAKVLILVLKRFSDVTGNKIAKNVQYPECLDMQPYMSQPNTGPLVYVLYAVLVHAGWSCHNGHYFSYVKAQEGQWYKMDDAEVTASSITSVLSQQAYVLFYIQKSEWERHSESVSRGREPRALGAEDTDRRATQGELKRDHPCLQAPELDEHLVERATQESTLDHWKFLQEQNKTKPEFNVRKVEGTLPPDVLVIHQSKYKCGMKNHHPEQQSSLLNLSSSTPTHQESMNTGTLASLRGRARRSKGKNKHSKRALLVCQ
USP30 block = human USP30 deubiquitinase inhibition. inhibition, % at 25 µM. 47,000 tested, 5.3% active. purified USP30, Ub-rhodamine cleavage fluorescence. AID 1645860
The depositor's hits bear a star; nt = no result given. Hits are enriched below; roughly 13% of the tested compounds scored in any of these assays. No stated cut-off is given here; in the data, active means inhibition above about 30%; inactive means the rest.

SMILES	USP28 inh	USP8 block	USP17 block	USP30 block
O=S(=O)(Nc1ccc(N2CCCCC2)cc1)c1ccccc1F	-20	9	34*	-68
Cc1nn(-c2ccccc2)c2[nH]c(=O)c(CNCc3ccc4c(c3)OCO4)cc12	13	77*	21	6
CC(C)CC(=O)N1C[C@H]2C[C@H]3[C@](C1)(CN(Cc1ccncc1)S3(=O)=O)O2	5	-25	0	24
Cc1ccc(S(=O)(=O)N[C@@H](Cc2ccccc2)C(=O)N2CCC(C(=O)N[C@H](C(=O)O)C(C)C)CC2)cc1	3	7	5	18
Cc1ccc(C)c(Nc2nc(NCc3ccccc3)c3ccccc3n2)c1	61*	22	51*	82*
CCN1CCN(Cc2ccc(NC(=O)C3c4ccccc4C(=O)N(C4CCCC4)C3c3cccs3)cc2)CC1 (configuration not stated)	17	14	12	29
N#Cc1c(-c2ccc(F)cc2)c2c([nH]c1=O)-c1ccccc1OC2	1	65*	13	-36
Cc1sc2nc(C3CC3)n(C3CCN(C(=O)C4CCC4)CC3)c(=O)c2c1C	22	6	16	39*
O=S(=O)(Cc1ccc(F)cc1)c1c[nH]c2ccccc12	7	68*	28	-9
O=C(Cn1c(=O)nc(N2CCCCC2)c2ccccc21)Nc1ccc(C(F)(F)F)cc1	-2	13	9	8
O=C(COC(=O)c1ccccc1O)Nc1ccc2[nH]c(=O)[nH]c2c1	28	29	21	34*
CCOC(=O)c1c(-c2ccccc2Cl)csc1NC(=O)CNc1cccc(O)c1	39*	23	32*	-39
COc1cc2c(cc1OC)-c1cc(Nc3ccc(Br)cc3)nc(=O)n1CC2	23	8	25	53*
O=C(Nc1ccc(F)cc1)C1CCN(C(=O)c2cc(-c3cccnc3)n[nH]2)CC1	-14	-2	-20	-18
Cc1ccc(CN2CC(c3noc(-c4ccncc4)n3)CC2=O)cc1 (configuration not stated)	7	-8	2	-33
CC1(C(=O)NC2CCCC2)Cn2c(cc3sccc32)C(=O)N1Cc1cccnc1 (configuration not stated)	4	16	9	8
COc1ccc(-n2nc(C(F)(F)F)cc2-c2cccs2)cc1	12	20	10	22
COc1cccc2c(=O)n(CC(=O)N3CCCc4ccccc43)ccc12	-5	-7	-1	10
Cc1cccc(NC(=O)Cn2c(=O)n(CC(=O)NCCc3ccccc3)c(=O)c3ccccc32)c1C	13	8	22	48*
Cn1c(=O)c(C(=O)Nc2ccc(Br)cc2F)nc2ccccc21	-5	5	46*	4
Cc1cc(C)cc(NC(=O)c2c(O)c3ccccc3[nH]c2=O)c1	0	42*	9	9
Cc1ccc2oc(=O)c(S(=O)(=O)N3CCCCC3)cc2c1	9	21	61*	25
O=C(Cn1c(=O)n(Cc2ccccc2)c(=O)c2nscc21)NCc1ccco1	14	20	42*	-23
Cc1cccc(CSc2nc3nc4c(cn3n2)C(=O)CC(C)(C)C4)c1	17	8	14	35*
COc1ccc2[nH]c3c(c2c1)CCN1C(=O)CN(C2CC2)C(=O)[C@]31C	-25	-4	-4	-32
SMILES	USP28 inh	USP8 block	USP17 block	USP30 block
COc1ccccc1NS(=O)(=O)c1ccc2oc(SCC(=O)c3ccccc3)nc2c1	64*	-28	1	3
COc1ccc(C2C(C(=O)Nc3ccccc3OC)=C(C)Nc3nnnn32)cc1Br (configuration not stated)	3	-119	74*	13
O=C(NCCn1ncc2c(=O)n(Cc3cccc(Cl)c3)cnc21)c1ccco1	13	-2	-1	16
COCCCNC(=O)c1noc2c1CCc1sccc1-2	nt	-5	7	nt
O=C(NCc1ccncc1)c1nc(-c2ccc3[nH]ccc3c2)no1	5	2	2	1
CCCOC(=O)c1cc(NC(=O)c2cccnc2)ccc1N1CCOCC1	8	17	5	21
COc1cccc(CN(C)c2ccc(S(=O)(=O)Nc3ccccn3)cn2)c1	3	16	6	7
O=C(c1ccc2c(=O)n3c(nc2c1)CCCC3)N1CCC2(CC1)OCCO2	10	8	10	31*
Cc1oc2ncnc(Oc3ccc(F)cc3)c2c1C	14	25	29	41*
Cc1csc(NCC2CCCO2)n1 (configuration not stated)	nt	-4	-13	nt
O=C(Nc1ccccc1F)c1ccc2c(c1)ncn2CCN1CCCC1	-3	7	5	-23
COc1ccc(C(=O)Nc2cc(-c3cccnc3)no2)cc1	2	-11	nt	-3
Cc1c(OCc2ccccc2)noc1C1CCN(C(=O)C(C)C)CC1	nt	0	8	nt
COc1cc(OC)c(C(=O)Nc2cc(S(=O)(=O)N3CCCCC3)ccc2C)cc1OC	-10	10	19	-40
COc1ccc(CC(=O)NC2CCN(c3ccccc3)C2=O)cc1 (configuration not stated)	4	14	18	-5
Cc1ccc(S(=O)(=O)N(C)Cc2cc3cc(C)ccc3[nH]c2=O)cc1	nt	-5	57*	nt
CC1Cc2ccccc2N1C(=O)COC(=O)c1ccc2ccccc2n1 (configuration not stated)	11	-4	-6	-6
COc1ccc(-n2c(=O)c3ccc(C(=O)NCCc4ccccc4)cc3n(CC(=O)Nc3ccc(C)cc3C)c2=O)cc1	0	2	8	9
O=C(Nc1ccc(-c2nc3ccccc3[nH]2)cc1)c1cccc(-n2cnnc2)n1	-2	-2	-15	-39
Cc1cccc(NC(=O)CN2C(=O)COc3cc(S(=O)(=O)N4CCCC4)ccc32)c1C	21	27	19	60*
O=C(CN1CCN(S(=O)(=O)c2ccc3c(c2)OCCCO3)CC1)N1CCCc2ccccc21	1	0	-2	12
COc1cccc(Cn2nc3n(CC(C)C)c(=O)c4ccc(C(=O)NC(C)C)cc4n3c2=O)c1	4	0	18	30*
CCOc1ccc(CCNC(=O)c2ccc3c(SCC(=O)O)c4c(nc3c2)CCC4)cc1OCC	42*	29	34*	-4
O=C(COc1cccc(-n2cnnn2)c1)Nc1ccc2c(c1)OCCO2	50*	11	5	14
COc1ccc(-c2nc(SCC(=O)Nc3ccc(Cl)cc3F)n[nH]2)cc1	-1	-32	59*	33*
COC(=O)C1(Cc2ccc(O)cc2)OC(=O)C(O)=C1c1ccc(O)cc1 (configuration not stated)	78*	-8	85*	70*
CCOc1ccc(NS(=O)(=O)c2ccc(NC(=O)c3ccccc3C(=O)O)cc2)cc1	0	-4	-13	4
CCOc1ccc(CC(=O)Nc2cc(N3CCCS3(=O)=O)ccc2C)cc1	14	2	8	43*
CC(=O)N1c2ccccc2NC2=C(C(=O)CC(c3ccc(C)cc3)C2)C1c1cccnc1 (configuration not stated)	11	17	3	23

High-throughput results: PubChem, Buhrlage Lab, Dana-Farber Cancer Institute and Novartis Institutes for BioMedical Research (Cambridge, Mass)
